# In PubChem BioAssay:
# Records with an inconclusive call do not appear. Activity calls are given as the source filed them.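 How the source made its calls, unless noted: active means percent response above a set limit, the screen-wide mean plus 3 SD (cut at about 130% in these data); inactive means the rest.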
# Columns and labels:
# [1] = yeast TOR pathway RPL19A-GFP modulators, primary screen, cell-based, S. cerevisiae, multiplex flow cytometry (AID 1862; in the data active means percent of DMSO control GFP below about 86%;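 further: lower values mimic rapamycin by blocking the RPL19A rise seen in DMSO cells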); conditions: S. cerevisiae RPL19A-GFP strain, flow cytometry fluorescence, 3 h; at 10 µM; stronger effect = lower value
# [2] = modulators of MEP2-GFP levels in yeast, primary screen, S. cerevisiae, multiplex flow cytometry (AID 1867;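 active means GFP response, as percent of the DMSO control, above the screen-wide mean plus 3 SD, about 139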;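 further: median GFP channel fluorescence of barcode-gated MEP2-GFP cells measured by flow cytometry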); conditions: S. cerevisiae MEP2-GFP strain, 3 h, at 10 µM, stronger effect = higher value, 100% means same as DMSO wells
# [3] = modulators of CIT2-GFP expression in yeast, primary screen, S. cerevisiae, GFP fusion, multiplex flow cytometry (AID 1870); conditions: 3 h, at 10 µM, stronger effect = higher value;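 further: barcoded CIT2-GFP strain pooled with four other GFP strains with rapamycin as positive control; median GFP fluorescence per well over plate mean of DMSO wells so 100% = DMSO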
# [4] = modulators of LAP4-GFP expression in yeast, primary screen, S. cerevisiae, multiplex flow cytometry (AID 1873;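 active means GFP signal, as percent of the solvent control, above the screen mean plus 3 SD, about 149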); conditions: 3 h, at 10 µM, stronger effect = higher value
# [5] = modulators of AGP1-GFP expression in yeast TOR pathway, primary screen, cell-based, multiplex flow cytometry, S. cerevisiae (AID 1887;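 active means GFP signal above the screen-wide mean plus 3 SD, that is over about 124.5% of the solvent control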;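 further: AGP1-GFP fusion strain of S. cerevisiae within a five-strain barcoded multiplex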); conditions: 3 h, at 10 µM, stronger effect = higher value
# [6] = inhibitors of CD8+ T cell-vesicle binding, pilot screen, LFA-1/ICAM-1 modulator project, MLPCN validation set, flow cytometry (AID 2523;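 active means response below a set limit, under 55% cells CD8-positive and vesicle-bound, and CD8 cells' 90th-percentile brightness under 279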;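 on vesicle binding response: mean PE anti-B7-1 fluorescence of CD8+ cells relative to row control; 100% = QL9-loaded vesicles with DMSO vehicle in the same plate row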); conditions: 2C mouse CD8+ T cells, at 7 µM, stronger effect = lower value; double positive events: measured here: CD8+/vesicle+ event percentage
# [7] = biological target: Integrin beta-1 (Homo sapiens) + Integrin alpha-4 (Homo sapiens) (UniProt P13612+P05556); assay: inhibition of HUTS-21 binding to VLA-4, pilot screen, VLA-4 allosteric modulator project, U937 cells, HUTS-21 mAb, flow cytometry, validation set (AID 2674;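 active means inhibition above 50%, about 3 SD of the validation set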;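 further: antibody binding induced by the VLA-4 ligand LDV present at three times its Kd; 0% = LDV ligand with antibody and no compound and 100% = antibody without LDV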); conditions: HUTS-21 LIBS mAb binding, at 6.7 µM, stronger effect = higher value, binding induced by LDV ligand
# Chain of Integrin beta-1 (Homo sapiens) + Integrin alpha-4 (Homo sapiens) (P05556 whole entry, looked up): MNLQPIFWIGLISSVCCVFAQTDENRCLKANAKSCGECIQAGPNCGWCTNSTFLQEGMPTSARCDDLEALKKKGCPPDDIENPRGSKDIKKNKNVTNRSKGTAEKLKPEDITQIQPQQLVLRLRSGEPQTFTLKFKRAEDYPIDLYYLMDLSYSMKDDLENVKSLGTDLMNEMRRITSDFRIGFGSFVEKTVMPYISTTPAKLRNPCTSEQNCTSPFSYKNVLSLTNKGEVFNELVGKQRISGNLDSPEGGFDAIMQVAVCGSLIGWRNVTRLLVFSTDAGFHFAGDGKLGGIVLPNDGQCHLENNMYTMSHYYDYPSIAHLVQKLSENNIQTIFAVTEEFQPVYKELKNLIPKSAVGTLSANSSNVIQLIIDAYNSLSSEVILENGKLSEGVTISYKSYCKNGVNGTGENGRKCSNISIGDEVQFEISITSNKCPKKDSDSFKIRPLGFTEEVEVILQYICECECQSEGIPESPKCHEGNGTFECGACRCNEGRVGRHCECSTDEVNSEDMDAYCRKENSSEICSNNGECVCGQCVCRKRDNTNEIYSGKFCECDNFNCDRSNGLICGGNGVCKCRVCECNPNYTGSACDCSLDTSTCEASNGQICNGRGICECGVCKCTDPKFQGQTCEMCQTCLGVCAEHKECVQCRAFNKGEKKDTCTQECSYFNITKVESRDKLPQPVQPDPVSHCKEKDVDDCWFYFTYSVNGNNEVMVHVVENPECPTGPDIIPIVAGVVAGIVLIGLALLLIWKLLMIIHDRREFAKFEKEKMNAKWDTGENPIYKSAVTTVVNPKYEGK
# Chain of Integrin beta-1 (Homo sapiens) + Integrin alpha-4 (Homo sapiens) (P13612 whole entry, looked up): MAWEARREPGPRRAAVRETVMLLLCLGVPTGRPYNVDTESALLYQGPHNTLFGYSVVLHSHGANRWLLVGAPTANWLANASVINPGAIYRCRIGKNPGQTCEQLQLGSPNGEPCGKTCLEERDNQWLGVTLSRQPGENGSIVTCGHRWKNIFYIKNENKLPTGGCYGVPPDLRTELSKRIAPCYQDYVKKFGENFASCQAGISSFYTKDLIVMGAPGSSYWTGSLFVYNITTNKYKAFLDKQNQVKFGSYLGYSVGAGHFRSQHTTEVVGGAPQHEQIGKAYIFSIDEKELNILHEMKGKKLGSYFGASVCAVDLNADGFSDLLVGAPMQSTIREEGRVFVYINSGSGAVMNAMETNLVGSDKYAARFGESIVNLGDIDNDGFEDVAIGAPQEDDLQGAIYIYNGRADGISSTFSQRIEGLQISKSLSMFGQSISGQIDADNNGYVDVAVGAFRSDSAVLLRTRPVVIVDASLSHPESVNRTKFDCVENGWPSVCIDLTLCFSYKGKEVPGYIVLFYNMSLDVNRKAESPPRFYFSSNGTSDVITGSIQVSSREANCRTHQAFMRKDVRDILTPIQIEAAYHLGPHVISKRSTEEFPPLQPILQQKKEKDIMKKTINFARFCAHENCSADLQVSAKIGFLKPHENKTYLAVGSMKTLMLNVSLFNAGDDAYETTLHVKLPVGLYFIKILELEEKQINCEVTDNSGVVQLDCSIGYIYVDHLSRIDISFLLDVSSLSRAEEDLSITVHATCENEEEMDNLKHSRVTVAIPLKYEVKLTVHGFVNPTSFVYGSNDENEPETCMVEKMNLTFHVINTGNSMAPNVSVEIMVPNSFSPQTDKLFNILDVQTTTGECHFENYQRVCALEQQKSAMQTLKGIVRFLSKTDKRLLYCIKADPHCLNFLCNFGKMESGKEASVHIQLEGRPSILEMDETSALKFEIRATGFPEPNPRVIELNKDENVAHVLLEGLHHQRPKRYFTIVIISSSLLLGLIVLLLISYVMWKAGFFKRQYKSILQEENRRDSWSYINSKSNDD
# [8] = superoxide lowering in aged yeast cells, pilot screen, validation compound set (AID 2706;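 active means superoxide response below 65% of plate, a cut near 3 SD across the whole screen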;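 further: yeast exposed to compound for one week at 30 degrees C before staining; 100% = mean of all compound wells on the same plate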); conditions: S. cerevisiae aging, superoxide DHE fluorescence; at 10 µM, stronger effect = lower value
# [9] = biological target: Beta-adrenergic receptor kinase 1 (Homo sapiens) (UniProt P25098); assay: GRK2 binders displacing RNA aptamer, biochemical, validation, human GRK2, bead flow cytometry (AID 488806;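 active means aptamer binding inhibition above 30%, about 3 SD of noise from non-fluorescent compounds; inactive means inhibition at or below 30%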); conditions: bead-bound GRK2, FAM-aptamer displacement, at 10 µM, stronger effect = higher value
# Chain of Beta-adrenergic receptor kinase 1 (Homo sapiens) (P25098 whole entry, looked up): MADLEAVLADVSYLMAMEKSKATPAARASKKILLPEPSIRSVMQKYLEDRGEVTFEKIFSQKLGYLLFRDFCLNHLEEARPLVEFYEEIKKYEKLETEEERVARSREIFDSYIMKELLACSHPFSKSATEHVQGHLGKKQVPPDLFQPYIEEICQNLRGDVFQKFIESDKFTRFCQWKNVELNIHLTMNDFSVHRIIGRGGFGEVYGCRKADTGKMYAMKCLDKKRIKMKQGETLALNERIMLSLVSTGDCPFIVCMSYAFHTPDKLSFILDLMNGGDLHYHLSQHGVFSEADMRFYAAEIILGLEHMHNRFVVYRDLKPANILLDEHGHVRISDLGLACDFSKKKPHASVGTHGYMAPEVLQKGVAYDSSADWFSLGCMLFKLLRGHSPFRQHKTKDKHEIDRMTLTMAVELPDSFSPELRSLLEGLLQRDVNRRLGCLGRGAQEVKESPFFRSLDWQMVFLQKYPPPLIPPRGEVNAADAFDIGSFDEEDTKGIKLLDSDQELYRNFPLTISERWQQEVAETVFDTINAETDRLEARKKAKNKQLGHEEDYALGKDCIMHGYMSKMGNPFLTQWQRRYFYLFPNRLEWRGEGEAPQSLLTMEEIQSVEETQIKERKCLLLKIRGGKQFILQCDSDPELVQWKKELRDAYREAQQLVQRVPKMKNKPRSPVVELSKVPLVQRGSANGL
# [10] = biological target: AP-2 complex subunit beta (Homo sapiens) (UniProt P63010); assay: inhibitors of arrestin peptide binding to AP2, pilot screen, biochemical, validation set, GST-AP2 beads, flow cytometry (AID 504541;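 active means inhibition above 54%, about 3 SD of non-fluorescent compounds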;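 further: AP2 carries R879A mutation and is captured from E. coli lysate; bead-bound FITC arrestin peptide fluorescence measuring arrestin peptide binding to AP2; 0% = DMSO wells and 100% = excess unlabeled arrestin peptide control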); conditions: FITC arrestin peptide, at 10 µM, stronger effect = higher value, AP2 beta2 appendage fragment, R879A mutant
# Chain of AP-2 complex subunit beta (Homo sapiens) (P63010 whole entry, looked up, the tested form may be a part, one chain of several): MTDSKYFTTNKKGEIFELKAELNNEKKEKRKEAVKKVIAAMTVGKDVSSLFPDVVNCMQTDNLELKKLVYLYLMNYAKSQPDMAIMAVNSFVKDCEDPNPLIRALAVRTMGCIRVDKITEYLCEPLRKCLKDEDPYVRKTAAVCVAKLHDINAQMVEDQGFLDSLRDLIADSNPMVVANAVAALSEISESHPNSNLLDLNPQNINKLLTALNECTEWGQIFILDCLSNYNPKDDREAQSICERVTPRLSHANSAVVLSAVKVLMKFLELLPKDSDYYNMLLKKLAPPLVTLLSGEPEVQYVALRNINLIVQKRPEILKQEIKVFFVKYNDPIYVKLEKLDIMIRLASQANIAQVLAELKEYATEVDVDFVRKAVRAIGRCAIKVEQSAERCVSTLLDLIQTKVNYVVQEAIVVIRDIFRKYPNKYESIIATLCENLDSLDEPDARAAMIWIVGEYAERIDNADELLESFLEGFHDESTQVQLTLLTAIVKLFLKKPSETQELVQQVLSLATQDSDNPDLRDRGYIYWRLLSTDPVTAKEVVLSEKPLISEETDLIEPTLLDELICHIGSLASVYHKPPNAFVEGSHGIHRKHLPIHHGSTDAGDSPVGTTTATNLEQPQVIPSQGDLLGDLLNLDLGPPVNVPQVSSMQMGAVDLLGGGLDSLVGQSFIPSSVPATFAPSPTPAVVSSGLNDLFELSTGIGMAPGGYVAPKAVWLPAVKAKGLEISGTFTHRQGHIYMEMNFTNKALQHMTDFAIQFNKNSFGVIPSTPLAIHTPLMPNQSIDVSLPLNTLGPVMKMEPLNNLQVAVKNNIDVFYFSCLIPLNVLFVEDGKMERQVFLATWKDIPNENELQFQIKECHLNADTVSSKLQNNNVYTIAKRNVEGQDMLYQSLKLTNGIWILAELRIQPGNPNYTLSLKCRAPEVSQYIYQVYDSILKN
# [11] = yeast V-ATPase proton transport modulators, S. cerevisiae, pHLuorin, HTS validation (AID 504600; in the data active means response above about 15%;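 further: plate controls were DMSO for no effect and reference compound for full effect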); conditions: S. cerevisiae pHLuorin cytosolic pH, at 10 µM, stronger effect = higher value
# [12] = tested on: anti-desmoglein-3 scFv antibody binding to human DSG3; assay: inhibitors of anti-DSG3 scFv binding to DSG3, pilot screen, biochemical, validation compound set, bead-based, flow cytometry (AID 588368;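 active means binding below the plate cutoff, the plate median minus 3 SD, with a reading above zero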;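 further: signal is the median channel fluorescence of bead-bound GFP antibody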); conditions: Protein G beads, DSG3-Fc, scFv-GFP binding, at 10 µM, stronger effect = lower value
# [13] = inhibitors of fungal efflux pumps CDR1, CDR2, MDR1, pilot screen, validation compound set, multiplex, phenotypic (AID 588506;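 active means efflux inhibition above 0.42, the validation set average plus 4 SD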;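 further: Nile Red retained in cells so higher fluorescence means more efflux inhibition; 0 = negative control wells and 1 = enniatin B 25 µM full block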); conditions: S. cerevisiae pump-expressing triplex, Nile Red efflux flow cytometry; at 10 µM; stronger effect = higher value; the pumps come from Candida albicans
# [14] = biological target: ATP-binding cassette sub-family B member 6 (Homo sapiens) (UniProt Q9NP58); assay: ABCB6 transporter inhibitors, pilot screen, K562-ABCB6 cells, flow cytometry, validation set (AID 588550;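 active means inhibition above the screen-wide mean plus 3 SD, about 51%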;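 further: 0% = DMSO wells and 100% = benzethonium chloride 70 µM positive control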); conditions: K562-ABCB6 porphyrin accumulation, 1 h, at 10 µM, stronger effect = higher value
# Chain of ATP-binding cassette sub-family B member 6 (Homo sapiens) (Q9NP58 whole entry, looked up): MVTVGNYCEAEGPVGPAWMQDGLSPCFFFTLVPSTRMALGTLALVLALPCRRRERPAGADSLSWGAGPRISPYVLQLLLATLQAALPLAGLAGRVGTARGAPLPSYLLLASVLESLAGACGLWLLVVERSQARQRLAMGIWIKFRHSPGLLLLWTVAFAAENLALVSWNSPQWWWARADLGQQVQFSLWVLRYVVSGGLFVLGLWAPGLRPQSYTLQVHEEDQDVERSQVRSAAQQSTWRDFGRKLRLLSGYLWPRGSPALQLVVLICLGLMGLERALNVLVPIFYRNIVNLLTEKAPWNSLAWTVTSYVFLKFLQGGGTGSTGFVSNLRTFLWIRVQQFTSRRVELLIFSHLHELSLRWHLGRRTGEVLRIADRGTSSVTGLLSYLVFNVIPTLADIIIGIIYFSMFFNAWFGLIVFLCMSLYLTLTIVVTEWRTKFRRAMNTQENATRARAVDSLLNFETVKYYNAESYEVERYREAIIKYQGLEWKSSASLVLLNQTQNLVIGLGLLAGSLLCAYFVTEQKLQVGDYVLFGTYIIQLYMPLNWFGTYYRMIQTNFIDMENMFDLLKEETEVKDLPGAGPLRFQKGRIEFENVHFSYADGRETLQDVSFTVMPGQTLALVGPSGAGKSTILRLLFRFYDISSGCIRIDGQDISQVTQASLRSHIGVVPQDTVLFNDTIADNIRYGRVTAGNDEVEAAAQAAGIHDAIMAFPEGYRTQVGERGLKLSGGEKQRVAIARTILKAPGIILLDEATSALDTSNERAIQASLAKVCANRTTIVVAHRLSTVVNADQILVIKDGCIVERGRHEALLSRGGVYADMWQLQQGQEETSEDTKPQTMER
# [15] = promoters of myeloid differentiation in arrested cells, primary screen, cell-based, GFP/MAC1 double positive, flow cytometry, validation set (AID 588685;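 active means differentiation response of at least 50%, scaled between solvent and reference control, from cells with both markers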;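 further: compound exposure lasts four days before antibody staining and flow analysis; 0% = DMSO wells and 100% = 5 µM fulvestrant positive control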); conditions: ER-HoxA9 marrow cells, stronger effect = higher value, normalized: vehicle 0, fulvestrant 100
SMILES,percent of DMSO control GFP [1],GFP response vs DMSO [2],percent response of DMSO control [3],GFP response vs DMSO [4],"GFP response, % of DMSO [5]",double positive events [6],vesicle binding response [6],inhibition [7],superoxide response (% of plate) [8],aptamer binding inhibition [9],inhibition [10],response [11],binding (% of control) [12],efflux inhibition (fraction of control) [13],inhibition [14],differentiation response [15]
C=CCc1ccccc1OCC(O)CNC(C)C (stereo not given),103% (inactive),107% (inactive),104% (inactive),108% (inactive),118% (inactive),61.2%,209% (inactive),-11.3% (inactive),96.7% (inactive),-32% (inactive),-4.94% (inactive),0.57% (inactive),107% (inactive),0.12 (inactive),-2% (inactive),-11.9% (inactive)
COC(=O)CN1CC(=O)N(c2ccccc2)C1=S,101% (inactive),106% (inactive),97.9% (inactive),100% (inactive),95.8% (inactive),59.2%,171% (inactive),6.29% (inactive),97.2% (inactive),1% (inactive),9.42% (inactive),4.12% (inactive),106% (inactive),0.22 (inactive),-19% (inactive),6.26% (inactive)
C[C@H](CS)C(=O)N1CCC[C@H]1C(=O)O,106% (inactive),98.9% (inactive),109% (inactive),96.4% (inactive),102% (inactive),58.6%,186% (inactive),-2.11% (inactive),97.4% (inactive),0% (inactive),-2.44% (inactive),-1.86% (inactive),96.7% (inactive),-0.16 (inactive),8% (inactive),-29.3% (inactive)
O=C(NNC(=O)c1cccs1)c1ccco1,104% (inactive),104% (inactive),111% (inactive),111% (inactive),111% (inactive),56.8%,159% (inactive),-3.04% (inactive),95.2% (inactive),1% (inactive),-10.8% (inactive),8.92% (inactive),102% (inactive),-0.05 (inactive),16% (inactive),1.41% (inactive)
CCCN(CCC)S(=O)(=O)c1ccc(C(=O)O)cc1,101% (inactive),107% (inactive),96.9% (inactive),124% (inactive),104% (inactive),56.2%,170% (inactive),1.62% (inactive),104% (inactive),1% (inactive),-3.49% (inactive),0.87% (inactive),99.3% (inactive),-0.05 (inactive),4% (inactive),-24.4% (inactive)
COc1ccc2oc(=O)c(C(=O)N3CCN(c4ccccc4)CC3)cc2c1,97.8% (inactive),93.8% (inactive),101% (inactive),89.3% (inactive),90.3% (inactive),52.5%,130% (inactive),12.8% (inactive),110% (inactive),2% (inactive),10.5% (inactive),-1.57% (inactive),101% (inactive),-0.54 (inactive),10% (inactive),25.6% (inactive)
OC[C@H]1O[C@@H](n2cnc3c(NC4CCCC4)ncnc32)[C@H](O)[C@@H]1O,96.8% (inactive),98.9% (inactive),98.8% (inactive),99.4% (inactive),98.4% (inactive),52.6%,139% (inactive),6.29% (inactive),102% (inactive),4% (inactive),7.18% (inactive),-1.41% (inactive),104% (inactive),0.18 (inactive),2% (inactive),-8.27% (inactive)
COc1ccc2nc(NC(=O)Nc3ccccc3)sc2c1,105% (inactive),96.9% (inactive),111% (inactive),89.3% (inactive),96% (inactive),50.6%,173% (inactive),10% (inactive),92.7% (inactive),-1% (inactive),0.98% (inactive),70.8% (active),95.7% (inactive),-0.47 (inactive),1% (inactive),-22.8% (inactive)
CC1=CC2(O)OCCN(CCO)C2=CC1=O (stereo not given),103% (inactive),102% (inactive),101% (inactive),93.3% (inactive),97.9% (inactive),56.9%,162% (inactive),-12.4% (inactive),103% (inactive),2% (inactive),-3.8% (inactive),-1.28% (inactive),102% (inactive),0.29 (inactive),7% (inactive),3.03% (inactive)
CC(C)[N+]1(C)[C@@H]2CC[C@H]1CC(OC(=O)C(CO)c1ccccc1)C2 (stereo not given in full),101% (inactive),95.9% (inactive),102% (inactive),101% (inactive),104% (inactive),53.4%,158% (inactive),27.7% (inactive),94.6% (inactive),-2% (inactive),7.81% (inactive),2.53% (inactive),102% (inactive),-0.12 (inactive),11% (inactive),-9.89% (inactive)
CCc1cc(=O)oc2cc(C)c(CN3CCCC(C)C3)c(O)c12 (stereo not given),102% (inactive),103% (inactive),103% (inactive),84.3% (inactive),94.9% (inactive),52.2%,161% (inactive),-5.84% (inactive),105% (inactive),2% (inactive),26.7% (inactive),-0.18% (inactive),73.4% (inactive),0.18 (inactive),5% (inactive),-18% (inactive)
CC1(C)OC2OC(C(=O)N/N=C/c3ccccc3F)C3OC(C)(C)OC3C2O1 (stereo not given),100% (inactive),106% (inactive),97.9% (inactive),101% (inactive),101% (inactive),53.1%,164% (inactive),12.8% (inactive),103% (inactive),1% (inactive),0.54% (inactive),1.25% (inactive),96.5% (inactive),0.52 (active),9% (inactive),-13.1% (inactive)
C[C@]12CC[C@H]3C(=CCc4cc(O)ccc43)[C@@H]1CCC2=O,101% (inactive),94.8% (inactive),90% (inactive),110% (inactive),92.1% (inactive),59.4%,172% (inactive),7.22% (inactive),102% (inactive),7% (inactive),2.28% (inactive),-1.47% (inactive),103% (inactive),0.25 (inactive),4% (inactive),1.41% (inactive)
COc1ccc2cc(CCC(C)=O)ccc2c1,101% (inactive),103% (inactive),93% (inactive),101% (inactive),85.2% (inactive),55.4%,150% (inactive),2.56% (inactive),86.7% (inactive),2% (inactive),-2.69% (inactive),-0.19% (inactive),108% (inactive),0.63 (active),4% (inactive),0% (inactive)
COC(=O)c1cc(=O)c2ccc(OC)cc2o1,99.1% (inactive),97.9% (inactive),111% (inactive),100% (inactive),90.9% (inactive),52.9%,152% (inactive),17.5% (inactive),94.7% (inactive),1% (inactive),-3.93% (inactive),37.7% (active),101% (inactive),0.03 (inactive),6% (inactive),-11.5% (inactive)
C#C[C@]1(O)CC[C@H]2[C@@H]3CCC4=C(CCC(=O)C4)[C@H]3CC[C@@]21C,97.1% (inactive),92.8% (inactive),94.9% (inactive),129% (inactive),98.7% (inactive),55.6%,188% (inactive),2.56% (inactive),95.1% (inactive),2% (inactive),1.1% (inactive),5.28% (inactive),102% (inactive),-0.2 (inactive),7% (inactive),-0.2% (inactive)
CC(=O)Oc1ccc(C(=O)O)cc1OC(C)=O,98% (inactive),104% (inactive),104% (inactive),99.4% (inactive),98.4% (inactive),59.1%,164% (inactive),-3.04% (inactive),98.2% (inactive),4% (inactive),-6.29% (inactive),0.26% (inactive),105% (inactive),-0.01 (inactive),6% (inactive),1.41% (inactive)
CC1(C)S[C@@H]2[C@H](NC(=O)C(C(=O)O)c3ccccc3)C(=O)N2[C@H]1C(=O)O (stereo not given in full),96.3% (inactive),94.8% (inactive),105% (inactive),88.3% (inactive),98.5% (inactive),53.1%,212% (inactive),2.56% (inactive),108% (inactive),4% (inactive),1.78% (inactive),-1.48% (inactive),97.2% (inactive),-0.12 (inactive),9% (inactive),1.41% (inactive)
CCOC(=O)C1(CCCc2ccccc2)CCN(C2CCN(C(C)=O)CC2)CC1,97.1% (inactive),101% (inactive),99.8% (inactive),92.3% (inactive),92.4% (inactive),52%,138% (inactive),-12.4% (inactive),103% (inactive),9% (inactive),12.5% (inactive),-6.58% (inactive),109% (inactive),0.37 (inactive),9% (inactive),-13.1% (inactive)
Cc1cc(-c2nn(-c3ccccc3F)cc2CN2CCC(O)CC2)c(C)s1,102% (inactive),98.9% (inactive),104% (inactive),93.3% (inactive),95.5% (inactive),47.2%,132% (inactive),-7.7% (inactive),93.1% (inactive),4% (inactive),-9.39% (inactive),0.7% (inactive),98.3% (inactive),-0.35 (inactive),10% (inactive),-30.9% (inactive)
